Reference: the supplement of paper PMC6805474
Unmarked numbers belong to inactive results.

Test system: Schistosoma mansoni schistosomula (Liberian)
Assay: drug effect (1 - score/DMSO control score) (fraction); higher = more antischistosomal effect, active = 0.5 or more; extreme values may be limits of the assay
Conditions: 24 h; 10 µM
Summary of the method: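 Drug effect was calculated by comparing the mean score of the test wells with the mean score of the DMSO wells, and any negative value was set to zero. Duplicate wells of 50 Liberian-strain S. mansoni schistosomula, mechanically transformed from cercariae and pre-incubated at least 12 h, received 10 µM compound in Medium 199 with 5% FCS at 37 °C, 5% CO2, with 0.1% DMSO in the comparison wells. Visual scoring at 10× took place at 24, 48 and 72 h on a quarter-point scale from 3 (normal) to 0 (dead), and a plate counted only if its DMSO wells averaged at least 2.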

Which drug effect does the source give for `Cc1cc(NC(=O)c2ccc(Oc3ccc(Cl)cc3O)o2)no1` here?
Its drug effect is 0.1.

How did the drug effect turn out when `CC(C)n1nc(-c2cc3c(Cl)cccc3[nH]2)c2c(N)ncnc21` was run?
Its drug effect is 0.55 (active).

`CN1CCN(c2cc(-c3ccc(F)cc3)nc(-c3ccncc3)n2)CC1` was tested. Which drug effect did it give?
The drug effect was 0.182.

`COC(=O)c1c(NC(=O)c2c(F)c(F)c(F)c(F)c2F)sc2c1CCCCC2` was tested. Which drug effect did it give?
The drug effect was 1 (active).

With `Cc1nn(C(=O)Nc2cccc(C(F)(F)F)c2)c(C)c1Sc1ncccn1` as the compound, how does the drug effect read?
Its drug effect is 0.15.

Which drug effect does the source give for `c1ccc(Oc2ccc(-c3cc(N4CCNCC4)[nH]n3)cc2)cc1` here?
Its drug effect is 0.05.

`Cn1c(=O)c2c(S(C)(=O)=O)snc2n(C)c1=O` was tested. Which drug effect did it give?
The drug effect was 1 (active).

With `c1ccc(-c2nc(NC3CCCCC3)cc(C3CC3)n2)nc1` as the compound, how does the drug effect read?
Its drug effect is < 0.

`COc1cncc(-c2cncc(N3CCN(c4ccncc4)CC3)n2)c1` was tested. Which drug effect did it give?
The drug effect was 0.351.

Same assay, conditions: 48 h; 10 µM

With `Cc1cc(O)nc(-n2nc(C)cc2C)n1` as the compound, how does the drug effect read?
The drug effect was 0.243.

With `N=C(N)c1ccc(OCCCCCOc2ccc(C(=N)N)cc2)cc1` as the compound, how does the drug effect read?
Its drug effect is < 0.

For `O=C(Nc1ccc(N2CCNCC2)cc1)c1ccn2ncc(-c3cccc(Cl)c3)c2n1`, which drug effect is on record?
Its drug effect is 0.778 (active).

With `Cc1ccc(S(=O)(=O)N2CCN(C(=O)c3cc(-c4ccccc4)[nH]n3)CC2)cc1` as the compound, how does the drug effect read?
The drug effect was 0.75 (active).

Which drug effect does the source give for `c1csc(-c2cnc3sc(NCC4CCOCC4)nn23)c1` here?
Its drug effect is 0.55 (active).

Which drug effect does the source give for `Brc1cncc(-c2cc(NCCCn3ccnc3)nc(-c3ccccc3)n2)c1` here?
Its drug effect is 0.65 (active).

How did the drug effect turn out when `O=C(NC1=NCCS1)c1sc2cc(F)ccc2c1Cl` was run?
The drug effect was 0.1.

For `O=C(NCCc1c[nH]c2ccccc12)c1cc2ccccc2oc1=O`, which drug effect is on record?
Its drug effect is 0.4.

How did the drug effect turn out when `CCc1ccc(S(=O)(=O)Nc2cc(CN3CCN(CCC(C)C)CC3)ccc2C)cc1` was run?
Its drug effect is 0.444.

How did the drug effect turn out when `Clc1ccc(CN2CCN(C3=NCCN3)CC2)cc1Cl` was run?
The drug effect was 0.0556.

For `CC(c1cc(Cl)cc(Cl)c1)N(C)c1ncc2c(N)nc(N)nc2n1` (stereo not given), which drug effect is on record?
Its drug effect is < 0.

Which drug effect does the source give for `Nc1ncc(-c2ccc(C(F)(F)F)nc2)cc1-c1ccc(C(F)(F)F)nc1` here?
The drug effect was 0.15.

How did the drug effect turn out when `FC(F)(F)c1nnc2ccc(Cl)nn12` was run?
The drug effect was 0.189.

`O=C(c1ccc(NCCO)cc1)C1C[C@H]1c1ccc(Cl)cc1` (stereo not given in full) was tested. Which drug effect did it give?
The drug effect was 0.278.

With `NCC(=O)N1CCn2c(nc(-c3ccccc3)c2Nc2ccc3c(c2)OCO3)C1` as the compound, how does the drug effect read?
Its drug effect is 0.444.

How did the drug effect turn out when `C[C@H]1COc2c(N3CCN(C)CC3)c(F)cc3c(=O)c(C(=O)O)cn1c23` was run?
Its drug effect is 0.05.

`COc1ccc(C2=NN(C3CCCCCC3)C(=O)C2(C)C)cc1OCc1ccccn1` was tested. Which drug effect did it give?
The drug effect was 0.4.

Which drug effect does the source give for `COc1ccc(CCN2CCC(NCc3cccc(N(C)C)c3)CC2)cc1` here?
The drug effect was 0.027.

For `COc1cccc2c(C)nc(N=C(N)N)nc12`, which drug effect is on record?
Its drug effect is 0.2.

How did the drug effect turn out when `Nc1ncc(-c2cn[nH]c2)cc1-c1nc2cc(Cl)cnc2[nH]1` was run?
Its drug effect is < 0.

Which drug effect does the source give for `Nc1ncnc2c1ncn2C[C@@H](O)[C@@H](O)C(=O)O` here?
The drug effect was 0.189.

How did the drug effect turn out when `CN1CCC(c2cc(-c3ccncc3)c(-c3ccc(F)cc3)[nH]2)CC1` was run?
Its drug effect is 0.0556.

`Cc1[nH]c2ccccc2c1C(c1cccs1)N1CCN(C)CC1` (stereo not given) was tested. Which drug effect did it give?
Its drug effect is 1 (active).

How did the drug effect turn out when `Cc1cccc(Cn2ccc(NC(=O)c3ccc4c(c3)OCO4)n2)c1` was run?
The drug effect was 0.125.

With `COc1ccc(N(CCc2cccc(C)n2)C(C)=O)cc1` as the compound, how does the drug effect read?
Its drug effect is 0.135.

Which drug effect does the source give for `CC[C@H](CO)NCCN[C@H](CC)CO` here?
Its drug effect is 0.135.

Which drug effect does the source give for `O=C(NC1CCCCC1)N1CCN(Cc2ccc3c(c2)OCO3)CC1` here?
Its drug effect is 0.2.

Which drug effect does the source give for `Brc1c(-c2ccc3c(c2)OCO3)nc2ncccn12` here?
Its drug effect is 0.2.

Which drug effect does the source give for `CCCCS(=O)(=O)Nc1ccc2cnn(C)c2c1` here?
The drug effect was 0.111.

For `Cc1cc(NC(=O)c2ccc(Oc3ccc(Cl)cc3O)o2)no1`, which drug effect is on record?
The drug effect was < 0.

Which drug effect does the source give for `CC(C)n1nc(-c2cc3c(Cl)cccc3[nH]2)c2c(N)ncnc21` here?
The drug effect was 0.667 (active).

How did the drug effect turn out when `CN1CCN(c2cc(-c3ccc(F)cc3)nc(-c3ccncc3)n2)CC1` was run?
Its drug effect is 0.35.

With `COC(=O)c1c(NC(=O)c2c(F)c(F)c(F)c(F)c2F)sc2c1CCCCC2` as the compound, how does the drug effect read?
The drug effect was 1 (active).

How did the drug effect turn out when `Cc1nn(C(=O)Nc2cccc(C(F)(F)F)c2)c(C)c1Sc1ncccn1` was run?
Its drug effect is 0.167.

`c1ccc(Oc2ccc(-c3cc(N4CCNCC4)[nH]n3)cc2)cc1` was tested. Which drug effect did it give?
Its drug effect is 0.15.

For `Cn1c(=O)c2c(S(C)(=O)=O)snc2n(C)c1=O`, which drug effect is on record?
The drug effect was 1 (active).

For `c1ccc(-c2nc(NC3CCCCC3)cc(C3CC3)n2)nc1`, which drug effect is on record?
Its drug effect is 0.0811.

With `COc1cncc(-c2cncc(N3CCN(c4ccncc4)CC3)n2)c1` as the compound, how does the drug effect read?
The drug effect was 0.389.

Same assay, conditions: 72 h; 10 µM

Which drug effect does the source give for `Cc1cc(O)nc(-n2nc(C)cc2C)n1` here?
Its drug effect is 0.576 (active).

Which drug effect does the source give for `N=C(N)c1ccc(OCCCCCOc2ccc(C(=N)N)cc2)cc1` here?
Its drug effect is < 0.

How did the drug effect turn out when `O=C(Nc1ccc(N2CCNCC2)cc1)c1ccn2ncc(-c3cccc(Cl)c3)c2n1` was run?
The drug effect was 0.938 (active).

`Cc1ccc(S(=O)(=O)N2CCN(C(=O)c3cc(-c4ccccc4)[nH]n3)CC2)cc1` was tested. Which drug effect did it give?
The drug effect was 0.836 (active).

How did the drug effect turn out when `c1csc(-c2cnc3sc(NCC4CCOCC4)nn23)c1` was run?
The drug effect was 0.345.

How did the drug effect turn out when `Brc1cncc(-c2cc(NCCCn3ccnc3)nc(-c3ccccc3)n2)c1` was run?
Its drug effect is 0.673 (active).

With `O=C(NC1=NCCS1)c1sc2cc(F)ccc2c1Cl` as the compound, how does the drug effect read?
The drug effect was 0.0182.

Which drug effect does the source give for `O=C(NCCc1c[nH]c2ccccc12)c1cc2ccccc2oc1=O` here?
Its drug effect is 0.455.

`CCc1ccc(S(=O)(=O)Nc2cc(CN3CCN(CCC(C)C)CC3)ccc2C)cc1` was tested. Which drug effect did it give?
Its drug effect is 0.5 (active).

`Clc1ccc(CN2CCN(C3=NCCN3)CC2)cc1Cl` was tested. Which drug effect did it give?
The drug effect was 0.125.

`CC(c1cc(Cl)cc(Cl)c1)N(C)c1ncc2c(N)nc(N)nc2n1` (stereo not given) was tested. Which drug effect did it give?
The drug effect was 0.167.

For `Nc1ncc(-c2ccc(C(F)(F)F)nc2)cc1-c1ccc(C(F)(F)F)nc1`, which drug effect is on record?
The drug effect was 0.127.

Which drug effect does the source give for `FC(F)(F)c1nnc2ccc(Cl)nn12` here?
The drug effect was 0.333.

`O=C(c1ccc(NCCO)cc1)C1C[C@H]1c1ccc(Cl)cc1` (stereo not given in full) was tested. Which drug effect did it give?
Its drug effect is 0.625 (active).

How did the drug effect turn out when `NCC(=O)N1CCn2c(nc(-c3ccccc3)c2Nc2ccc3c(c2)OCO3)C1` was run?
Its drug effect is 0.688 (active).

Which drug effect does the source give for `C[C@H]1COc2c(N3CCN(C)CC3)c(F)cc3c(=O)c(C(=O)O)cn1c23` here?
Its drug effect is 0.0526.

Which drug effect does the source give for `COc1ccc(C2=NN(C3CCCCCC3)C(=O)C2(C)C)cc1OCc1ccccn1` here?
Its drug effect is 0.4.

Which drug effect does the source give for `COc1ccc(CCN2CCC(NCc3cccc(N(C)C)c3)CC2)cc1` here?
Its drug effect is 0.0303.

With `COc1cccc2c(C)nc(N=C(N)N)nc12` as the compound, how does the drug effect read?
The drug effect was 0.127.

Which drug effect does the source give for `Nc1ncc(-c2cn[nH]c2)cc1-c1nc2cc(Cl)cnc2[nH]1` here?
Its drug effect is 0.0556.

Which drug effect does the source give for `Nc1ncnc2c1ncn2C[C@@H](O)[C@@H](O)C(=O)O` here?
The drug effect was 0.222.

For `CN1CCC(c2cc(-c3ccncc3)c(-c3ccc(F)cc3)[nH]2)CC1`, which drug effect is on record?
The drug effect was 0.111.

Which drug effect does the source give for `Cc1[nH]c2ccccc2c1C(c1cccs1)N1CCN(C)CC1` (stereo not given) here?
Its drug effect is 1 (active).

With `Cc1cccc(Cn2ccc(NC(=O)c3ccc4c(c3)OCO4)n2)c1` as the compound, how does the drug effect read?
The drug effect was < 0.

With `COc1ccc(N(CCc2cccc(C)n2)C(C)=O)cc1` as the compound, how does the drug effect read?
The drug effect was 0.0909.

With `CC[C@H](CO)NCCN[C@H](CC)CO` as the compound, how does the drug effect read?
The drug effect was 0.278.

For `O=C(NC1CCCCC1)N1CCN(Cc2ccc3c(c2)OCO3)CC1`, which drug effect is on record?
The drug effect was 0.127.

`Brc1c(-c2ccc3c(c2)OCO3)nc2ncccn12` was tested. Which drug effect did it give?
The drug effect was 0.127.

How did the drug effect turn out when `CCCCS(=O)(=O)Nc1ccc2cnn(C)c2c1` was run?
Its drug effect is 0.0625.

For `Cc1cc(NC(=O)c2ccc(Oc3ccc(Cl)cc3O)o2)no1`, which drug effect is on record?
The drug effect was 0.111.

Which drug effect does the source give for `CC(C)n1nc(-c2cc3c(Cl)cccc3[nH]2)c2c(N)ncnc21` here?
Its drug effect is 1 (active).

`CN1CCN(c2cc(-c3ccc(F)cc3)nc(-c3ccncc3)n2)CC1` was tested. Which drug effect did it give?
The drug effect was 0.345.

Which drug effect does the source give for `COC(=O)c1c(NC(=O)c2c(F)c(F)c(F)c(F)c2F)sc2c1CCCCC2` here?
The drug effect was 1 (active).

For `Cc1nn(C(=O)Nc2cccc(C(F)(F)F)c2)c(C)c1Sc1ncccn1`, which drug effect is on record?
The drug effect was 0.312.

For `c1ccc(Oc2ccc(-c3cc(N4CCNCC4)[nH]n3)cc2)cc1`, which drug effect is on record?
The drug effect was 0.444.

With `Cn1c(=O)c2c(S(C)(=O)=O)snc2n(C)c1=O` as the compound, how does the drug effect read?
Its drug effect is 1 (active).

With `c1ccc(-c2nc(NC3CCCCC3)cc(C3CC3)n2)nc1` as the compound, how does the drug effect read?
Its drug effect is 0.152.

For `COc1cncc(-c2cncc(N3CCN(c4ccncc4)CC3)n2)c1`, which drug effect is on record?
The drug effect was 0.688 (active).
